In PubChem BioAssay AID598 (SRMLSC, 2007):
The whole screen tested about 85,000 compounds, of which about 5,100 (6%) were called active. The full list was thinned out, with actives kept by preference. A number with no mark means an inactive call.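 How the source made its calls: active means viability at or below 40%; inactive means viability above 40%.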

test: proliferation blockers of H69AR lung cancer cells, primary screen, cell-based, human, 86K library (AID 598); settings: H69AR lung tumor viability, ATP luminescence, 72 h; at 10 µM; hits give low values;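 further: multidrug resistant small cell line overexpressing MRP-1 efflux transporter; 100% = mean luminescence of untreated control wells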

SMILES	viability
CCCNC(=O)CN(Cc1ccccc1F)S(=O)(=O)c1ccc(C)cc1	98.5%
CCOC(=O)c1c(C)oc2ccc(OCC(=O)N(CC)CC)cc12	38.9% (active)
O=C1C2N=NN(CC(=O)N3N=C(c4cccc5ccccc45)CC3c3ccccc3)C2C(=O)N1c1ccccc1 (configuration not stated)	70.5%
COc1ccc(C(=O)n2nc(-c3ccc(Cl)cc3)nc2N)cc1OC	83.9%
CCCn1c(C(O)c2cc(OC)ccc2OC)nc2ccccc21 (configuration not stated)	95.3%
CCSc1nnc(NC(=O)c2ccc(C)cc2)s1	103%
COCCNc1nc(-n2nc(C)cc2C)nc2sc3c(c12)CCCC3	6.95% (active)
CCOC(=O)N1CC=C2C(C#N)=C(N)C(C#N)(C#N)[C@H](c3cccs3)[C@H]2C1	61.6%
CCCCN1C(=O)/C(=C2/C=CC=CN2C)SC1=S	90.2%
CN1C(=O)C(CC(N)=O)N(NC(=O)c2ccc(Cl)cc2)C1=S (configuration not stated)	98%
Cc1nnc(NC(=O)CCCOc2ccccc2)s1	93.8%
CCN(CC)S(=O)(=O)c1cccc(C(=O)NCC(=O)OCC(=O)NCc2ccccc2)c1	87.6%
c1nnc2c3c4c(sc3ncn12)CCC4	39% (active)
Cc1cc(Cl)c(S(=O)(=O)N(C)C)cc1OCC(N)=O	96%
CCOC(=O)C1CSC(CC(=O)Nc2ccc(OCC)cc2)C(=O)N1 (configuration not stated)	86.6%
CCOC(=O)N1CCN(C(=O)c2ccc(S(=O)(=O)c3ccc(C)cc3)c(NC(C)=O)c2)CC1	85.8%
CCOC(=O)C1=C(CNC2CCCCC2)NC(=O)NC1c1cc(C)ccc1C (configuration not stated)	80.5%
COc1ccc([N+](=O)[O-])cc1C1NN=C(c2cccc3ccccc23)S1 (configuration not stated)	27.1% (active)
CCOc1ccccc1C(=O)NC1CC2CCCC(C1)N2Cc1ccccc1 (configuration not stated)	72.2%
Cc1cc(C(=O)OC(C)C(=O)Nc2cccc(S(=O)(=O)N3CCOCC3)c2)c(C)o1 (configuration not stated)	102%
O=C(CO/N=C/c1ccccc1O)NNC(=O)c1ccccc1Cl	102%
Cc1cc2c(c(=O)n1Cc1ccco1)C(c1ccccc1)C(C#N)=C(N)O2 (configuration not stated)	70%
Cc1ccoc1C(=O)Nc1cccc(Oc2ccccc2)c1	112%
Cc1[nH][nH]c(=O)c1N=Nc1ccccc1	91.5%
CC(C)C(=O)Nc1ccc2c(c1)oc1ccccc12	55.1%

SMILES	viability
CCCOC(=O)c1[nH]c2c(c1C)C(=O)CC(c1cccs1)C2 (configuration not stated)	34.2% (active)
COc1cccc(N(CC(=O)NCCSc2ccccn2)S(C)(=O)=O)c1	95.5%
NC(=O)c1ncc(C(F)(F)F)cc1Oc1ccc(F)cc1	102%
Cc1cccc(NC(=O)CSc2nnc(-c3ccco3)o2)c1	96.2%
Cc1ccc2nc(SC(C)C(=O)NCc3ccco3)[nH]c2c1 (configuration not stated)	85.7%
CCOc1cc(NC(=O)c2ccco2)c(OCC)cc1NC(=O)COc1ccccc1	91.9%
CCC(=O)Nc1ccc(S(=O)(=O)NCC2CCCO2)cc1 (configuration not stated)	90.7%
CCN1CCc2c(C#N)c(NCc3ccccc3)nc(NCCO)c2C1	62.2%
COC(=O)CNS(=O)(=O)c1ccc(OC)cc1	91.5%
CC(C)n1c(-c2cccs2)nc2ccccc21	89.8%
Cc1cccc(S(=O)(=O)CC(=O)Nc2nc(-c3ccccc3)cs2)c1	99.7%
COc1ccc(C(C#N)Nc2ccc(C)cc2)cc1 (configuration not stated)	89.5%
Clc1ccc(C2CC(c3cccs3)n3ncnc3N2)cc1Cl (configuration not stated)	35.8% (active)
COc1ccccc1Nc1nc(N)nc(CN(C)C2CCCCC2)n1	87.4%
O=c1c2ccccc2nc2n1C1(CCCCC1)Cc1ccccc1-2	83.7%
CN1CCN(CC(=O)Nc2sc3c(c2C#N)CCC(C(C)(C)C)C3)CC1 (configuration not stated)	2.42% (active)
CCOc1ccc2nc(NC(=O)CSc3nc4c(c(=O)n(C)c(=O)n4C)n3CC)sc2c1	14.9% (active)
CN(C)CCSc1nc(N)c2c3c(sc2n1)COC(C)(C)C3	91.2%
CCC(=O)NC(Nc1cc(C)ccn1)(C(F)(F)F)C(F)(F)F	99%
CCC(O)CNc1nc(-n2nc(C)cc2C)nc2sc3c(c12)CC(C)(C)OC3 (configuration not stated)	44.6%
COc1ccc(C(=O)Nc2ccc(CN3CCOCC3)cc2)cc1	98.4%
COc1ccc(-c2n[nH]c(C)c2-c2ccc(OC)c(OC)c2)c(O)c1	14.9% (active)
Cc1ccc(Nc2nnc(SCc3ccccc3)s2)cc1	98.2%
CCOC(=O)Cn1c(N)c(C(=O)OC)sc1=S	105%
CCN(c1ccccc1)S(=O)(=O)c1ccc(NC(=O)C(C)(C)C)cc1	34.8% (active)

SMILES	viability
Cc1ccc(CCN2CC(C(=O)O)CC2=O)cc1 (configuration not stated)	91.7%
O=C(Cc1cccc2ccccc12)Nc1ccc2oc(-c3ccccc3)nc2c1	59.7%
Cc1ccc(-n2ncc3c(=O)n(-c4ccc(C)c(C)c4)c(-c4ccco4)nc32)cc1	31.3% (active)
N#C/C(=C(\O)CCl)c1nnc2n1CCCCC2	26.2% (active)
Nc1ccc(C(=O)OCC(=O)NC2CCCc3ccccc32)cc1[N+](=O)[O-] (configuration not stated)	63.4%
COn1c(=O)c(=O)n(OC)c2ccccc21	97.1%
CCC(=O)Nc1ccc2c(c1)nc(CCN1CCN(C)CC1)n2C	74.1%
Cn1c(CCN2CCCCCC2)nc2cc(NC(=O)Nc3ccccc3)ccc21	9.15% (active)
COc1cccc2cc(C(C)N(CCCN3CCOCC3)C(=O)Nc3ccc(Cl)cc3)oc12 (configuration not stated)	31.7% (active)
CCCN1CC=C2C(C#N)=C(N)C(C#N)(C#N)C(c3cc(OC)ccc3OC)C2C1 (configuration not stated)	31.8% (active)
CC(C)(C)c1nc2ccccc2c(=O)n1N1C(=O)c2ccccc2C1=O	63.5%
O=C(Cn1c(=O)sc2ccccc21)Nc1nc2c(s1)CCCC2	63.2%
Cc1coc2c(O)cc3c(c12)OC1(N2CCCCC2)C(=O)NCCCC31 (configuration not stated)	1.27% (active)
O=C(NCCN1CCN(Cc2ccccc2)CC1)c1cc2c(=O)[nH]c3ccccc3c2s1	1.91% (active)
CCC1(C)Cc2c(sc3[nH]c(=S)n(Cc4ccccc4)c(=O)c23)CO1 (configuration not stated)	25% (active)
CCCCn1c(SCc2ncc(-c3ccccc3)o2)nc2cc(S(N)(=O)=O)ccc21	14% (active)
O=C(CN1CCN(C(=O)c2ccco2)CC1)Nc1ccc2c(c1)OCO2	110%
CCn1c(=O)c(=O)n(CC)c2cc(S(=O)(=O)N3CCc4ccccc43)ccc21	27.2% (active)
CCCCc1nc(NCCN)c(C#N)c2c1CSC(C)(C)C2	1.08% (active)
COC(=O)c1ccc(N(CC(=O)NC2CCCC2)C(=O)CNC(=O)c2ccco2)cc1	94.9%
COc1ccccc1N1CCN(Cc2nnnn2CCc2ccccc2)CC1	102%
CCOC(=O)N1CCN(C(=O)c2ccc3c(c2)N(Cc2ccc(C)cc2)CCS3)CC1	30.8% (active)
CCc1nnc(NC(=O)CSc2nc3ccccc3c(=O)n2CCCOC)s1	64.5%
N#Cc1ccc(CSc2nnc(-c3ccccn3)n2-c2ccc(Cl)cc2)cc1	62%
COc1ccc(C2C(C#N)=C(/N=C/N3CCOCC3)OC3=C2C(=O)CC(C)(C)C3)cc1OC (configuration not stated)	96.7%

SMILES	viability
COc1ccc(NC(=O)C2C3C=CC(C3)C2C(=O)NCc2ccccn2)c(OC)c1 (configuration not stated)	93.1%
CC1(C)CC(=O)C=C(N2CCCC2)C1	95.2%
CC(C)(C)c1ccc(C(=O)NCCC(=O)NCc2ccco2)cc1	87.7%
Cc1cc(=O)oc2ccc(OCC(=O)O)cc12	97.4%
COCCn1c(=S)[nH]c2cc(C(=O)NCCc3ccc(OC)c(OC)c3)ccc2c1=O	78.1%
CCOc1ccc(S(=O)(=O)Nc2ccc(S(=O)(=O)Nc3cc(OC)ccc3OC)cc2)cc1	74.9%
CCCCCCc1cc2cc(-c3nnc(-c4ccccc4)o3)c(=O)oc2cc1O	9.42% (active)
Cc1cnc(NC(=O)CSc2nnc(C)s2)s1	81.4%
CCn1c(Cc2ccccc2)nnc1SCC(=O)Nc1ccccc1	90%
CC(C)C(=O)Nc1c(C(=O)c2ccc(F)cc2)oc2ccccc12	83.5%
CC(C)(C)c1cc(=O)n2c(nc3ccccc32)[nH]1	75.5%
CN(c1nc2ccccc2n2c(-c3ccco3)nnc12)S(=O)(=O)c1ccccc1	96.1%
CN1CCN(c2nc3c(c(=O)[nH]c(=O)n3C)n2Cc2cccc3ccccc23)CC1	71.9%
CCOc1ccc(NC(=O)CN(C)CC(=O)Nc2cccc(Cl)c2C)cc1OCC	48.5%
Cc1nn(C)c(C)c1S(=O)(=O)N1CCc2ccccc21	95.6%
COc1ccccc1NC(=O)C1CCCN(c2cc(C)nc3ncnn23)C1 (configuration not stated)	85.4%
Cc1cc(C)c(NC(=O)CN2CCOCCOCCOCCOCC2)c(C)c1	97.2%
CC(C)(C)NC(=O)Cn1c(SCC(=O)Nc2nccs2)nc2ccccc21	92.5%
Cn1c(=O)c2c(SCC(=O)N3CCOCC3)nc(C3CC3)nc2n(C)c1=O	81.8%
COC(=O)c1ccc(CSc2nnc(NC(C)C)s2)cc1	98.2%
CC1Cc2ccccc2N1C(=O)CSc1nc2ccccc2o1 (configuration not stated)	74.2%
CC1CCN(C(=O)CN(c2ccc(Oc3ccccc3)cc2)S(C)(=O)=O)CC1	85%
